Most compounds without a hit are left out; they make up all but 3% or so of the library.
KCNH2 3.1 inh = blocks the human KCNH2 3.1 channel isoform; U2OS KCNH2 3.1, thallium flux FluxOr; hits give low values; hit rate 0.95% among 340,000; activity change, % (tested at about 1.8 µM); AID 720553;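 active means maximum activity change below -70%; inconclusive means maximum activity change from -70% to -50%; inactive means maximum activity change above -50%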;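 further: thallium influx rate constant from kinetic fluorescence after stimulation buffer; on the % scale 0 is the no-effect control and ±100 the full control effect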
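Thallium flux via FluxOr fluorescence (Red40 quencher, 45 min loading) in U2OS cells virally expressing the KCNH2 3.1 isoform (1.77 x 10^8 /mL virus, overnight at 37 C). Rate constants from 2-min kinetic reads post-stimulation, normalised to positive and negative controls.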
ClpP mod = qHTS Assay for Activators of ClpP | AID 651965, 2013 | purified B. subtilis ClpP, FRET peptide cleavage, 20 min | Potency, µM (series often up to 57.5 µM), without a hit: top-dose activity change, negative = active | ATP-dependent Clp protease proteolytic subunit (Bacillus subtilis (strain 168)), P80244 | hit rate 1.9% among 340,000; active means well fitted falling curve with a large enough effect; inconclusive means small, poorly fitted or top-dose-only effect; inactive means no such curve, though single readings can be large or run the other way; further: potency means the concentration at half of the fitted maximal effect; the source files actives as falling curves though it sought activators and does not explain the sign; nearly all actives have a fitted effect of over 65% in size
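Purified B. subtilis ClpP, 10 microg/mL final in Tris/HCl pH8 with KCl, BSA, glycerol and Tween-20, cleaved an Abz/nitrotyrosine-quenched decapeptide. Fluorescence (ex 320, em 430) was read at 0 and 20 min at room temperature. Delta was normalized to 5.8 microM ADEP and DMSO/no-enzyme controls.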
BCR signal inh = inhibitors of chronic active B-cell receptor signaling; ABC-DLBCL IkBa-CBG/CBR reporter, luminescence ratio, 4 h; Potency, µM (doses to about 46.1 µM), for the others: top-dose activity change, negative = inhibition, usual class: inhibitors; hit rate 0.05% among 340,000; AID 493014; active means well fitted inhibition curve with a large enough effect in the signal ratio, with a control signal flat, not every such curve was filed as active; inconclusive means small, poorly fitted or top-dose-only effect, or effect the other way, or a change in a side signal; the % refers to the signal ratio;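 further: potency means the concentration at half of the fitted maximal effect; plate controls were basal doxycycline-induced cells for no effect and cells given 10 µM MG132 for full effect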
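TMD8 human ABC-DLBCL cells with doxycycline-inducible IκBα–green luciferase fusion and unfused red luciferase, in 0.5% FBS medium; compounds up to 46 uM, 4 h at 37C. Green/red luminescence ratio, filter-overlap corrected, fitted to concentration-response curves.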
KCNH2 WT inh = blocks the wildtype human KCNH2 potassium channel. U2OS, BacMam KCNH2, thallium flux FluxOr; hits give low values. activity change, % at 1.84 µM. hit rate 0.37% among 340,000;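 active means maximum activity change below -70%; inconclusive means maximum activity change between -70% and -50%; inactive means maximum activity change above -50%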; further: on the % scale 0 is the no-effect control and ±100 the full control effect
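U2OS cells were transduced with wild-type KCNH2 virus (2.03 x 10^8 / mL) for 4 h at room temperature, then cultured overnight at 37 C. Thallium flux was read with FluxOr dye. Rate constants were normalized to DMSO controls.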
ALOX12 inh = ALOX12 (human) lipoxygenase inhibition. purified 12hLO, xylenol orange hydroperoxide absorbance. Potency, µM (highest dose often 108 µM), for the others: top-dose activity change, negative = inhibition, usual class: inhibitors. hit rate 1.1% among 580,000; active means well fitted inhibition curve with a large enough effect; inconclusive means small, poorly fitted or top-dose-only effect, or another doubt; inactive means no such curve, though single readings can be large or run the other way; further: potency means the concentration at half of the fitted maximal effect; on the % scale 0 is the no-effect control and ±100 the full control effect
Target sequence (P18054 whole entry, looked up): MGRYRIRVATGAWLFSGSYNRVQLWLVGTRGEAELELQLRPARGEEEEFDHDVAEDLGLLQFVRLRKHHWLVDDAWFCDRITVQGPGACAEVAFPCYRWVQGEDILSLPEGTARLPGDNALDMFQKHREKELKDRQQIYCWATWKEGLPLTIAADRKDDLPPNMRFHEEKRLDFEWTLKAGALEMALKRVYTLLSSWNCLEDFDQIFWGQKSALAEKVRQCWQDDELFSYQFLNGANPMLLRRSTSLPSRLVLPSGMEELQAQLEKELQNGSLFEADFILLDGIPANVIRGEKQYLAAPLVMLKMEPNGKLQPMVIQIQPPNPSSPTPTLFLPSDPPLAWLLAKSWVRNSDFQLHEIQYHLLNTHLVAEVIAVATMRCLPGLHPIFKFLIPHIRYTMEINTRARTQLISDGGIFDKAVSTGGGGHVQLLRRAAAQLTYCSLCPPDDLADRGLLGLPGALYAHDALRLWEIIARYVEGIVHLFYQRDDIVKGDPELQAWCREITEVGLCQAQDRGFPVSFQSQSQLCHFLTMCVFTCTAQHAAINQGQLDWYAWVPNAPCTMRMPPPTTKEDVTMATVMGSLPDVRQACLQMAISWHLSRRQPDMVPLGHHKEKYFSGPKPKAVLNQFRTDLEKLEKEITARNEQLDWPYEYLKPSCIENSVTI
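Purified human 12hLO (150 nM final) in 25 mM Hepes, 0.01% Triton X-100, pH 7.0 was preincubated 15 min at room temperature with compound. Then 40 uM arachidonic acid was added, 30 min. Hydroperoxide was read by Fe-XO absorbance ratio 573/405 nm.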
LDHA block = blocks human lactate dehydrogenase A | hit rate 0.15% among 480,000 | purified LDHA, NADH/diaphorase-resazurin fluorescence; hits give low values | activity change, % (values are at about 110 or 230 µM) | AID 1347041; in the data active means activity change below about -30%; inconclusive means mostly about -25% to -30%;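 further: plate controls were DMSO wells for no effect and wells without enzyme for full effect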
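Resorufin fluorescence (ex540/em590), read at 0 and 20 min after diaphorase/resazurin addition, reports the NADH left after a 5 min room-temperature reaction of 2 nM human LDH5 with 0.06 mM NADH and 0.2 mM pyruvate.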
* = called active by the depositor; u = inconclusive; x = no result given.

SMILES	KCNH2 3.1 inh	ClpP mod	BCR signal inh	KCNH2 WT inh	ALOX12 inh	LDHA block
CC(NC(=O)C(C)(Cl)Cl)C12CC3CC(CC(C3)C1)C2 (stereo not drawn)	x	x	x	x	-2.3%	2.7
O=C(Cn1c(-c2cccs2)cc2cc(Cl)ccc21)N1CCN(c2ccccc2F)CC1	x	12.6µM*	x	x	-23.8%	-11.5
COc1ccc(C(=O)C(CCC(CNC(C)(C)C)C(=O)c2ccc(OC)cc2)CNC(C)(C)C)cc1 (stereo not drawn)	21.6	28.2µM*	u	-7.4	-13.5%	-0.8
CCOc1ccc(CN(CC)Cc2cc(=O)oc3ccc(C)cc23)cc1	x	x	x	x	u	8.9
CCC(C)NC(=O)N1CCC(c2nn(CC(=O)NC)c3c2COCC3)CC1 (stereo not drawn)	x	x	x	x	49.4%	x
CC(C(=O)N1CCCc2ccccc21)N1CCN(c2ccccn2)CC1 (stereo not drawn)	-12.4	-4.3%	0.1%	0.4	-27.7%	-38.1*
CCNc1ccc(Br)cc(C(=O)/C=C/c2ccc3c(c2)OCO3)c1=O	3.5	-4.7%	-18.0%	4.0	3.16µM*	19.8
CCOC(=O)CNC(=O)c1cc(-c2ccccn2)nc2c(C)c(Cl)ccc12	-167.7*	-1.1%	6.6%	-0.5	-15.0%	-6.3
CCn1c(-c2csc(C(C)C)c2)n[nH]c1=S	-7.1	-6.6%	u	0.4	u	-10.3
O=C1CC(c2ccccc2)N(C(=O)CNC(=O)c2ccc3ncccc3c2)CCCCCCN1 (stereo not drawn)	x	x	x	x	7.8%	x
CCCN(CCC)Cc1cc(=O)oc2cc(C)c(Cl)cc12	x	-9.9%	x	x	39.8µM*	-5.0
CCOCCCN(C)C1CCN(C(=O)c2oc3ccccc3c2NC(=O)c2ccc([N+](=O)[O-])cc2)CC1	-81.9*	-1.5%	u	-121.8*	-4.8%	-8.6
CC(=O)Nc1ccc(C)c(NC(=O)C2(c3cccc(Br)c3)CC2)c1	x	x	x	x	-26.0%	11.1
CCOc1ccc(NC(=O)CN2CCN(CC(=O)Nc3ccc(F)cc3F)CC2)cc1	x	-3.1%	x	x	-28.8%	2.9
COc1c(Cl)cc(Cl)cc1/C=C(\C#N)c1nc2ccccc2[nH]1	x	20µM*	-1.4%	x	-24.1%	0.3
COc1ccc2c(c1)c(/C=N/Nc1nc3ccccc3[nH]1)c(C)n2C	-0.6	x	15.8µM*	1.0	-28.5%	1.7
CC(CN1CCCCC1)NC(=O)c1scnc1-c1ccccc1 (stereo not drawn)	x	0.3%	x	x	5.62µM*	-5.4
O=C(NN=C1CCCC1)c1ccc([N+](=O)[O-])cc1	0.1	-3.1%	u	-221.7*	9.6%	-1.8
COC(=O)CCOc1ccc(S(=O)(=O)Nc2ccc(OC)c(Cl)c2)cc1	x	x	x	x	-17.4%	3.4
Cc1cc(C(=O)CSc2ccccc2Br)c(C)[nH]1	x	x	x	x	-74.8%	0.2
Clc1cc2cccnc2c2ncccc12	28.1	0.3%	-14.8%	8.8	u	5.5
CCOC(=O)c1ccc(NC(=O)CC2SC(c3cc4ccccc4oc3=O)=NC2=O)cc1 (stereo not drawn)	x	x	x	x	-16.9%	-30.6*
COc1ccccc1C(C)NC(=O)CN1CCN(c2ccc([N+](=O)[O-])c3cnccc23)CC1 (stereo not drawn)	x	x	x	x	11.2µM*	8.8
CCCCc1nn(CC(=O)N2CCC(c3ccccc3)CC2)c(=O)n1CC	x	x	x	x	8.1%	x
CCN1CCN(c2cc3c(nn2)Oc2ccccc2N3C)CC1	2.5	28.2µM*	7.9%	4.4	10.4%	6.4
SMILES	KCNH2 3.1 inh	ClpP mod	BCR signal inh	KCNH2 WT inh	ALOX12 inh	LDHA block
Cc1ccc(NS(=O)(=O)c2ccc3nc(-c4ccccc4)[nH]c3c2)cc1Cl	x	-5.6%	x	x	u	-4.5
COc1ccc2[nH]cc(CCNc3cc(-c4cccnc4)ncn3)c2c1	x	x	x	x	31.6µM*	x
Cc1cc(Cl)ccc1OCC(=O)NC1CCN(C2CC2)CC1	x	x	x	x	-15.5%	-1.9
O=C(NCc1nc2ccccc2[nH]1)c1cccc(Cl)c1	x	-2.1%	x	x	15.9%	-9.2
Brc1ccc(-c2nnc(-c3ccco3)o2)cc1	5.4	37.1%	u	33.9	0.0%	1.3
CC(=O)Nc1cc2c(=O)n(Cc3ccccc3)c(C)nc2cc1N1CCOCC1	-2.4	2.0%	-1.3%	-11.5	14.1µM*	-0.9
COC1C(=O)N(c2cccc(F)c2)C12CCN(C(=O)c1ccncc1)CC2 (stereo not drawn)	x	x	x	x	32.5%	x
Cc1cccc(C)c1NC(=O)CC1(C(=O)O)CCCCC1	x	x	x	x	-35.8%	1.8
O=C(O)c1cc(-c2c[nH]c3ccccc23)nc2ccc3ccccc3c12	-98.3*	x	u	-15.3	u	-8.4
Cc1cc(=O)n2c(nc3ccccc32)[nH]1	2.3	14.1µM*	u	-8.7	0.0%	-4.3
COc1cc(/C=C2\N=C(c3ccccc3)NNC2=O)cc(OC)c1OC	2.7	x	u	1.2	u	1.2
CC1=C(C(=O)OCC2CCCO2)C(c2ccncc2)C2=C(CCCC2=O)N1 (stereo not drawn)	-0.8	22.4µM*	-3.8%	0.1	128.5%	-0.4
Cc1ccc(C)n1C1C(=O)N(C)c2ccc(Cl)cc21 (stereo not drawn)	x	x	x	x	44.7µM*	x
O=C(Nc1ccn(CCCN2CCN(c3ncccn3)CC2)c(=O)n1)OCc1ccccc1	-2.4	1.0%	x	-73.7*	-6.0%	-7.9
COc1cc(C(=O)Oc2ccccc2C#N)ccc1OCc1ccc(Cl)cc1	x	x	x	x	-67.5%	6.4
COc1ccc(/C=C(\C#N)c2nc3ccccc3[nH]2)cc1I	x	x	x	x	6.31µM*	3.8
Cn1nc(/C=C/c2ccccc2)ccc1=O	-3.1	x	u	3.1	-10.7%	-7.0
COc1cc(Nc2nc(SCc3ccccc3Cl)nc3ccccc23)cc(OC)c1	x	28.2µM*	u	x	-28.0%	-3.4
COc1ccc(OC)c(C(=O)COC(=O)COc2cccc(Cl)c2)c1	x	x	x	x	11.5%	8.4
Cc1ccc(-c2cc(C(=O)OC(C)C(N)=O)c3ccccc3n2)c(C)c1 (stereo not drawn)	x	x	x	x	-11.1%	1.6
COc1cccc(-c2cc3c(-n4cccc4)ncnc3o2)c1	-3.8	14.1µM*	u	16.4	36.7%	-11.9

Bioassay records as filed in PubChem BioAssay.
